About 79,000 compounds went through this panel and 15% of them were active in at least one assay; those are over-represented in the sample as a whole. Unmarked numbers belong to inactive results. Calls of active or inactive are those of the source. Rule as the data show it: active = growth inhibition above about 70%; inactive = the rest.
Test: NCI Yeast Anticancer Drug Screen. Data for the sgs1 mgt1 strain (AID 161);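 also: 0% = growth of cultures given vehicle only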
Details: S. cerevisiae sgs1 mgt1 strain, at 50.0 µM (retest, dose inferred, filed as 5.0), stronger effect = higher value
Outline: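 Compounds are added to genetically altered yeast, and growth is compared with cultures given vehicle alone to give percent inhibition.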

Row | Compound | growth inhibition
1 | CCN(CC)CC[n+]1ccc2c(C)c3[nH]c4ccc(O)cc4c3c(C)c2c1 | 13%
2 | O=[n+]1c2ccc(Cl)cc2n([O-])c2ccc(Cl)cc21 | 20%
3 | CCOP(=O)(OCC)C(Cc1ccccc1)N=C(c1ccccc1)c1ccccc1 (stereo not drawn) | -1%
4 | CC[C@@]1(O)C(=O)OCc2c1cc1n(c2=O)Cc2cc3c(N)cccc3nc2-1 | 14%
5 | COC1C=COC2(C)Oc3c(C)c(O)c4c(c3C2=O)/C(=N/C2CCC(O)OC2C)C=C(NC(=O)/C(C)=C\C(=O)C2CC2C(O)C(C)C(O)C(C)C(OC(C)=O)C1C)C4=O (stereo not drawn) | 56%
6 | COc1cc2c(c(OC)c1OC)-c1c(cc3c(c1OC)OCO3)CC(C)C(C)(O)C2OC(=O)c1ccccc1 (stereo not drawn) | 68%
7 | O=c1ssc2ncccc12 | 96% (active)
8 | O=C1C2C(C(=O)N1c1ccc(OCc3ccccc3)cc1)C1c3ccccc3C2C2CCCCN21 (stereo not drawn) | 61%
9 | COc1ccc(-c2cn(-c3ccc(I)cc3)c3ncnc(N)c23)cc1 | 82% (active)
10 | CCOC(=O)C(NC(=O)c1ccccc1)(N1CCN(c2cc3c(cc2F)c(=O)c(C(=O)O)cn3C2CC2)CC1)C(F)(F)F (stereo not drawn) | -15%
11 | C/C(=N\O)C1CC2C=C(C#N)C1N(Cc1ccccc1)C2 (stereo not drawn) | 24%
12 | CC/C(=C(\c1ccccc1)c1ccc(OCCN(C)C)cc1)c1ccccc1 | 98% (active)
13 | COc1ccccc1N=NC(C(=O)c1ccccc1)C(=O)c1ccccc1 | 95% (active)
14 | CC(O)C(O)C(O)C(/C=N\Nc1ccccc1)=N/Nc1ccccc1 (stereo not drawn) | 56%
15 | COc1ccc(/C=C2\SC(=S)N(/C=C/c3nc4ccccc4[nH]c3=O)C2=O)cc1OC | 57%
16 | N#CN=Nc1cc(Cl)c(N=NC#N)cc1Cl | -4%
17 | Cc1ccc(S(=O)(=O)Oc2cc(Cl)c(Cl)cc2Cl)cc1 | 25%
18 | c1ccc2c(c1)Oc1cccc3cccc-2c13 | 43%
19 | O=C(c1ccc(Cl)cc1Cl)C(Cl)Cl | 99% (active)
20 | CC(C)C1=CCC2C(=C1)CCC1C(C)(C(=O)O)CCCC21C (stereo not drawn) (tested in a mixture with another compound) | 96% (active)

Row | Compound | growth inhibition
21 | COc1cc(/C=C2\CCc3ccccc3C2=O)cc(OC)c1OC | 33%
22 | CC(=O)[O][Bi]([c]1ccccc1)[c]1ccccc1 | 96% (active)
23 | S=C(N/N=C/c1ccccn1)Nc1ccc(Cl)cc1 | 96% (active)
24 | COc1cc(CC2CC(c3ccc4c(c3)OCO4)OC2=O)cc(OC)c1OC (stereo not drawn) | 6%
25 | CNC1C(OC2C(OC3C(O)C(O)C(N=C(N)N)C(O)C3N=C(N)N)OC(C)C2(O)CO)OC(CO)C(O)C1O (stereo not drawn) | -6%
26 | NNC(=O)CCc1ccc2ccc3ccccc3c2c1 | -14%
27 | Oc1ccc2ccccc2c1C(c1ccc(Cl)cc1)c1c(O)ccc2ccccc12 | 94% (active)
28 | CCCCN(CCCC)CCSc1ccc(Cl)cc1 | 70% (active)
29 | CCC(C)COC(=O)c1ccc(N=Cc2ccc(C=Nc3ccc(C(=O)OCC(C)CC)cc3)cc2)cc1 (stereo not drawn) | 98% (active)
30 | CC1(C)C(=O)OC(n2cc(F)c(=O)[nH]c2=O)C1=O (stereo not drawn) | 80% (active)
31 | O=[N+]([O-])CC(SCc1ccccc1)c1ccc2c(c1)OCO2 (stereo not drawn) | 46%
32 | COc1cc2c(cc1[N+](=O)[O-])C(=O)C(Br)(Br)CCC2 | 100% (active)
33 | OCC1OC(OCC(O)C(O)C(O)C(/C=N/Nc2ccccc2)=N/Nc2ccccc2)C(O)C(O)C1O (stereo not drawn) | -2%
34 | COc1ccc(N=C2C(=O)Nc3ccc(Br)cc32)cc1 | 23%
35 | Cn1c(=O)c2ccccc2c2ccccc21 | 35%
36 | CC[n+]1ccc2c(C)c3[nH]c4ccc(O)cc4c3c(C)c2c1 | 31%
37 | CC(=O)ON1C(=O)c2cccc3cccc(c23)C1=O | 92% (active)
38 | COc1ccc2ccc3ccccc3c2c1C=O | 68%
39 | OC1CCCc2c1cc1ccc3cccc4ccc2c1c34 (stereo not drawn) | 94% (active)

Same assay, conditions: S. cerevisiae sgs1 mgt1 strain, at 50.0 µM, stronger effect = higher value

Row | Compound | growth inhibition
40 | CCN(CC)CC[n+]1ccc2c(C)c3[nH]c4ccc(O)cc4c3c(C)c2c1 | 1.5%
41 | O=[n+]1c2ccc(Cl)cc2n([O-])c2ccc(Cl)cc21 | 13.3%
42 | CCOP(=O)(OCC)C(Cc1ccccc1)N=C(c1ccccc1)c1ccccc1 (stereo not drawn) | 98.8% (active)
43 | CC[C@@]1(O)C(=O)OCc2c1cc1n(c2=O)Cc2cc3c(N)cccc3nc2-1 | 19.9%
44 | COC1C=COC2(C)Oc3c(C)c(O)c4c(c3C2=O)/C(=N/C2CCC(O)OC2C)C=C(NC(=O)/C(C)=C\C(=O)C2CC2C(O)C(C)C(O)C(C)C(OC(C)=O)C1C)C4=O (stereo not drawn) | 33.5%
45 | COc1cc2c(c(OC)c1OC)-c1c(cc3c(c1OC)OCO3)CC(C)C(C)(O)C2OC(=O)c1ccccc1 (stereo not drawn) | 85.4% (active)
46 | O=c1ssc2ncccc12 | 93.2% (active)
47 | O=C1C2C(C(=O)N1c1ccc(OCc3ccccc3)cc1)C1c3ccccc3C2C2CCCCN21 (stereo not drawn) | 90.7% (active)
48 | COc1ccc(-c2cn(-c3ccc(I)cc3)c3ncnc(N)c23)cc1 | -11.2%
49 | CCOC(=O)C(NC(=O)c1ccccc1)(N1CCN(c2cc3c(cc2F)c(=O)c(C(=O)O)cn3C2CC2)CC1)C(F)(F)F (stereo not drawn) | -4.1%
50 | C/C(=N\O)C1CC2C=C(C#N)C1N(Cc1ccccc1)C2 (stereo not drawn) | 3.75%
51 | CC/C(=C(\c1ccccc1)c1ccc(OCCN(C)C)cc1)c1ccccc1 | 92.8% (active)
52 | COc1ccccc1N=NC(C(=O)c1ccccc1)C(=O)c1ccccc1 | 93.7% (active)
53 | CC(O)C(O)C(O)C(/C=N\Nc1ccccc1)=N/Nc1ccccc1 (stereo not drawn) | 95.5% (active)
54 | COc1ccc(/C=C2\SC(=S)N(/C=C/c3nc4ccccc4[nH]c3=O)C2=O)cc1OC | 87% (active)
55 | N#CN=Nc1cc(Cl)c(N=NC#N)cc1Cl | 60.2%
56 | Cc1ccc(S(=O)(=O)Oc2cc(Cl)c(Cl)cc2Cl)cc1 | 7.65%
57 | c1ccc2c(c1)Oc1cccc3cccc-2c13 | 47.6%
58 | O=C(c1ccc(Cl)cc1Cl)C(Cl)Cl | 83.8% (active)
59 | CC(C)C1=CCC2C(=C1)CCC1C(C)(C(=O)O)CCCC21C (stereo not drawn) (tested in a mixture with another compound) | 84.5% (active)

Row | Compound | growth inhibition
60 | COc1cc(/C=C2\CCc3ccccc3C2=O)cc(OC)c1OC | 56.8%
61 | CC(=O)[O][Bi]([c]1ccccc1)[c]1ccccc1 | 86.5% (active)
62 | S=C(N/N=C/c1ccccn1)Nc1ccc(Cl)cc1 | 83.8% (active)
63 | COc1cc(CC2CC(c3ccc4c(c3)OCO4)OC2=O)cc(OC)c1OC (stereo not drawn) | -2.9%
64 | CNC1C(OC2C(OC3C(O)C(O)C(N=C(N)N)C(O)C3N=C(N)N)OC(C)C2(O)CO)OC(CO)C(O)C1O (stereo not drawn) | 91.8% (active)
65 | NNC(=O)CCc1ccc2ccc3ccccc3c2c1 | 20.1%
66 | Oc1ccc2ccccc2c1C(c1ccc(Cl)cc1)c1c(O)ccc2ccccc12 | 19.4%
67 | CCCCN(CCCC)CCSc1ccc(Cl)cc1 | 82.4% (active)
68 | CCC(C)COC(=O)c1ccc(N=Cc2ccc(C=Nc3ccc(C(=O)OCC(C)CC)cc3)cc2)cc1 (stereo not drawn) | 70.3% (active)
69 | CC1(C)C(=O)OC(n2cc(F)c(=O)[nH]c2=O)C1=O (stereo not drawn) | 30%
70 | O=[N+]([O-])CC(SCc1ccccc1)c1ccc2c(c1)OCO2 (stereo not drawn) | 92.7% (active)
71 | COc1cc2c(cc1[N+](=O)[O-])C(=O)C(Br)(Br)CCC2 | 90% (active)
72 | OCC1OC(OCC(O)C(O)C(O)C(/C=N/Nc2ccccc2)=N/Nc2ccccc2)C(O)C(O)C1O (stereo not drawn) | 93.3% (active)
73 | COc1ccc(N=C2C(=O)Nc3ccc(Br)cc32)cc1 | 28.9%
74 | Cn1c(=O)c2ccccc2c2ccccc21 | 84.9% (active)
75 | CC[n+]1ccc2c(C)c3[nH]c4ccc(O)cc4c3c(C)c2c1 | 9.25%
76 | CC(=O)ON1C(=O)c2cccc3cccc(c23)C1=O | 90.7% (active)
77 | COc1ccc2ccc3ccccc3c2c1C=O | 55.8%
78 | OC1CCCc2c1cc1ccc3cccc4ccc2c1c34 (stereo not drawn) | 97.4% (active)
